# MITF act: activators of MITF-driven TRPM1 promoter activity in SK-MEL-5 cells. actives 0.75% (n = 300,000). SK-MEL-5 TRPM1-promoter luciferase, 24 h; % of positive control, neutral wells = 0. activation, % at 12.5 µM;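 active = mean activation of at least 80% with every replicate also reaching 80%; inconclusive = mean reaches 80% but some replicate falls short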
# Rtt109 Vps75: blocks Candida albicans Rtt109/Vps75 acetyltransferase activity; Q5AAJ8; inhibition, % at 34.9 µM; actives 0.16% (n = 330,000); purified Rtt109/Vps75, ThioGlo CoA-SH fluorescence, 4 h;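 active = inhibition of at least 50% in every replicate; inconclusive = best replicate reaches 50% inhibition but some replicates fall short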
# Target sequence (Q5AAJ8 whole entry, looked up): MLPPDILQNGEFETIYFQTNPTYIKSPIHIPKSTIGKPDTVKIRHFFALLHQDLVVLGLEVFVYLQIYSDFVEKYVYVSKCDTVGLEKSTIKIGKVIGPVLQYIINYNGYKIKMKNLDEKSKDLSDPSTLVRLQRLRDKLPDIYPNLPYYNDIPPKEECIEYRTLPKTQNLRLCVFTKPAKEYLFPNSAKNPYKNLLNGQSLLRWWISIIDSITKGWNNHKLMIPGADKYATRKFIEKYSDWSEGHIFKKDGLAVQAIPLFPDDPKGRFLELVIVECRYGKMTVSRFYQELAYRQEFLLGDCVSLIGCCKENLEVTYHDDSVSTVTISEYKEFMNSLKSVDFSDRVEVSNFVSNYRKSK
# esBAF inh: inhibitors of esBAF chromatin remodeling in mouse ES cells. Bmi1-luciferase knock-in reporter, 24 h; 100% = twice the neutral-well signal. reporter increase, % at 12.5 µM. actives 2% (n = 350,000); in the data active = activation above about 40%; inconclusive = no clear call, values can overlap the other calls;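 also: a rise in the Bmi1 reporter signal indicates esBAF inhibition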
# C2C12 statin: suppressors of simvastatin-induced myotoxicity in C2C12 myotubes; ATP luminescence, 48 h; scaled: DMSO 0, geranylgeraniol control 100; rescue of ATP level, % at 7.49 µM; actives 0.78% (n = 330,000); AID 602340;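 active = mean ATP rescue above about 67%, or every replicate alone reaching that limit, limit read from the data, passing the limit was not always enough; inconclusive = no clear call, values can overlap the other calls; inactive = mean under the limit and some replicate under it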;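 also: myotubes were challenged with 10 µM simvastatin during compound exposure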
# Wnt bcat act: activators of Wnt/beta-catenin signaling. Wnt/beta-catenin reporter cell assay, activator, plate reader. activation, % at 9.35 µM. actives 1.2% (n = 300,000); in the data active = activation above about 30%, passing the limit was not always enough; inconclusive = no clear call, values can overlap the other calls
# A number is an active result; . = inactive; ? = inconclusive; / = not tested or not shown. Shown are actives, neighbours in structure and some others; about 3.1% of the full set was active somewhere.
SMILES,MITF act,Rtt109 Vps75,esBAF inh,C2C12 statin,Wnt bcat act
Cc1cc(NC(=O)c2cc3cccc([N+](=O)[O-])c3[nH]2)ccc1F,.,.,83.6,.,41.0
Cc1cc(C(=O)Cn2nc(C(=O)O)c3ccccc3c2=O)c(C)n1-c1ccc(F)cc1,.,.,48.3,.,.
COc1ccc(NC(=O)CC2CCCCC2)cc1OC,.,.,.,.,.
CN1C(=O)c2ccc(N(C)C)cc2C1=O,/,.,.,109,.
CNc1nc(Cl)nc(Nc2ccccc2)n1,.,/,/,/,.
O=C1NC2(CCCCC2)C(=O)N1/N=C/c1ccccc1Br,.,.,49.2,.,.
CO[C@H]1CN(C)C(=O)c2cc(NC(=O)c3ccccc3F)ccc2OC[C@H](C)N(C(=O)c2ccccc2F)C[C@H]1C,/,/,.,.,/
COC(=O)[C@H](Cc1ccccc1)NC(=O)NCc1ccc(C)cc1,/,/,.,.,51
COc1cccc(-c2cnc3c(c2)C(=O)N([C@H](C)CO)C[C@H](C)[C@H](CN(C)Cc2ccc(C(=O)O)cc2)O3)c1,/,/,.,.,/
Cc1ccc(/C=C/C(=O)Nc2nc3ccccc3[nH]2)cc1,107,.,/,/,.
C[C@H](CO)N1C[C@H](C)[C@H](CN(C)C(=O)Nc2ccccc2)Oc2cc(C#CC3(O)CCCC3)ccc2S1(=O)=O,/,/,.,.,/
O=C(C[C@H]1CC[C@H]2[C@@H](COC[C@H](O)CN2Cc2ccccc2F)O1)N1CCc2ccccc2C1,/,/,.,.,/
Cc1cc(C)n2nc(SCN3C(=O)c4ccccc4C3=O)nc2n1,84,.,.,.,.
COc1ccc(CCNC(=O)c2ccccc2NS(=O)(=O)c2cc(C(=O)O)ccc2OC)cc1,.,.,.,.,.
O=C(Nc1ccc2nn(-c3ccc(F)cc3)nc2c1)c1cccnc1,.,.,/,/,.
N#Cc1cccc(-c2ccc3c(c2)[C@@H]2[C@@H](CCN2C(=O)C2CCCCC2)[C@@H](CO)N3)c1,/,/,.,.,/
CCC(C)c1ccc(NC(=O)Nc2cccnc2)cc1 (stereo not given),111.1,.,60.7,.,.
Cc1ccc(NC(=O)n2ncc3c(C)cccc32)c(C)c1,.,.,.,.,.
C[C@@H]1CN([C@H](C)CO)C(=O)Cc2cc(N(C)C)ccc2O[C@H]1CN(C)Cc1ccc(Oc2ccccc2)cc1,/,/,.,.,/
Cc1ccc(NC(=O)CCc2c(C)nn(-c3ccc(N4CCCCC4)nn3)c2C)cc1F,.,.,69,.,.
C[C@@H](NC(=O)C[C@@H]1CC[C@@H](NC(=O)Cc2ccccn2)[C@H](CO)O1)c1ccccc1,/,/,.,.,/
O=C(O)c1ccc(-n2ncc3c2/C(=C\c2cccc([N+](=O)[O-])c2)CC3)cc1,113,.,92,.,.
COc1ccc(NC(=O)N(C)C[C@@H]2Oc3c(NS(=O)(=O)c4ccccc4)cccc3C(=O)N([C@@H](C)CO)C[C@H]2C)cc1,/,/,.,.,/
Cc1ccc(OC(=O)c2cccc([N+](=O)[O-])c2)c(-n2nc3ccccc3n2)c1,.,.,84,.,43
O=C(NCC[C@@H]1CC[C@@H](NS(=O)(=O)c2ccc(Cl)cc2)[C@H](CO)O1)c1ccccc1F,/,/,.,.,/
SMILES,MITF act,Rtt109 Vps75,esBAF inh,C2C12 statin,Wnt bcat act
CCOC(=O)c1oc2nc3c(cc2c1N)COC(C)(C)C3,.,.,.,.,49.1
O=C(O)C/C(=C\c1cc(Br)cs1)c1nc2ccccc2o1,.,.,82.8,.,.
COc1ccc(C2(C)CC(C)(C)Nc3ccccc32)cc1 (stereo not given),/,.,.,.,.
COc1ccc(C(=O)Nc2cccc3ccccc23)cc1,/,.,52,.,.
Clc1ccc(-c2cc(-c3ccccc3)on2)cc1,?,.,.,.,53.6
CC(=O)c1c(C)[nH]c(C(=O)OCc2cccc(C)c2)c1C,.,.,54,.,.
O=C(O)c1ccc(-c2noc(-c3cccc(F)c3)n2)cc1,.,.,.,.,45
COC(=O)Cn1c2ccccc2c2nc3ccccc3nc21,.,.,50,.,.
Clc1ncccc1-c1nnn(-c2ccccc2Br)n1,.,.,50,.,.
Cc1ccc(N=C2N=C(N)c3ccccc32)cc1C,.,.,55.2,.,/
Cc1ccc(NC(=O)CCNC(=O)c2ccc(Cl)cc2)nc1,.,.,.,.,.
CCOC(=O)c1oc2nc(C)c3c(c2c1N)CC(C)(C)OC3,/,.,.,.,/
COc1ccc(C2CC(c3ccccc3)=NN2C(=O)c2cccs2)cc1 (stereo not given),.,.,46.8,.,/
Oc1ccccc1CNc1cnc2ccccc2c1,.,57,54,.,.
CC(C)Cc1ccc(-c2cc3nc(NCCc4ccc(S(N)(=O)=O)cc4)ccn3n2)cc1,/,/,92,.,.
Cc1ccc(C(=O)CSc2nnc(-c3ccco3)n2Cc2ccccc2)cc1,.,.,.,82.9,.
c1coc(CN2CN=C(Nc3nc4ccccc4s3)NC2)c1,.,.,51,.,.
COCC(=O)N1C[C@@H](C)[C@H](OC)CN(C)C(=O)c2ccc(NC(=O)c3cc(C)on3)cc2OC[C@@H]1C,/,/,.,.,/
COc1ccccc1S(=O)(=O)N[C@H]1CC[C@H](CCNC(=O)C2CCC2)O[C@H]1CO,/,/,.,.,/
CNC[C@H]1Oc2c(NS(=O)(=O)c3ccc(C)cc3)cccc2C(=O)N([C@H](C)CO)C[C@@H]1C,/,/,.,.,/
C=CCOc1ccc(/C=C2\SC(=S)N(N3CCOCC3)C2=O)cc1,/,.,/,/,42.4
